Assay [1] has as its target Aryl hydrocarbon receptor (Homo sapiens) (UniProt P35869). As to the kind of experiment: qHTS assay to identify small molecule that activate the aryl hydrocarbon receptor (AhR) signaling pathway (AID 743085).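 Further: HG2L7.5c1 human HepG2 liver cells with stably integrated DRE-driven firefly reporter; series mostly up to about 70 µM; nearly all actives have a fitted effect of over 15% in size.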 In a few lines: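 Luminescence read-out: ONE-Glo reagent, 30 min at room temperature, in HG2L7.5c1 HepG2 reporter cells treated 24 h at 37C. Viability was measured beforehand by CellTiter-Fluor fluorescence after 30 min at 37C.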
Background: Quantitative high-throughput screening tests each substance at several concentrations.

A short description of assay [2]: qHTS assay to identify small molecule that activate the aryl hydrocarbon receptor (AhR) signaling pathway - cell viability counter screen (AID 743086). Further: nearly all actives have a fitted effect of over 45% in size. Further: potency means the concentration at half of the fitted maximal effect. The method, boiled down: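 HepG2-AhR-luc (HG2L7.5c1) cells, 4000/well, were preincubated 5 h at 37C, exposed to compound in qHTS format for 24 hr at 37C, then given CellTiter-Fluor for 30 min; viability was read as fluorescence in the reporter wells.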

The nature of assay [3]: qHTS assay for small molecule agonists of the antioxidant response element (ARE) signaling pathway - cell viability counter screen (AID 743203; calls by dose curve; further: nearly all actives have a fitted effect of over 55% in size; further: potency means the concentration at half of the fitted maximal effect). In a few lines: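 Viability counter screen: CellTiter-Glo luminescence, read after 30 min at room temperature, in ARE-bla HepG2 wells. Compound exposure lasted 16 h at 37C/5% CO2, following a 5 h pre-incubation of the cells after plating.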

Assay [4] is described as follows: qHTS assay for small molecule activators of the heat shock response signaling pathway - cell viability counter screen (AID 743209). Further: nearly all actives have a fitted effect of over 50% in size. The method, boiled down: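 Cytotoxicity counter screen run in the same wells as the heat-shock bla reporter assay: HeLa HSE-bla cells, 5 h compound exposure at 37 C, viability read by CellTiter-Glo luminescence.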
Assay [5] is described as follows: qHTS assay for small molecule activators of the heat shock response signaling pathway (AID 743210; active means well fitted activation curve with a large enough effect in the signal ratio in the repeat runs, with a control signal flat, not every such curve was filed as active; the % refers to the signal ratio;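 further: HeLa cells with beta-lactamase reporter driven by heat shock elements; series mostly up to about 63 µM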). The method, boiled down: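 Activation of heat shock element-controlled beta-lactamase expression is measured in HeLa cells by LiveBLAzer FRET fluorescence, with compound exposure lasting 5 h at 37 C and substrate loading 2.5 h at room temperature.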
Assay [6] in a line: qHTS assay to identify small molecule agonists of the peroxisome proliferator-activated receptor delta (PPARd) signaling pathway - cell viability counter screen (AID 743211). Further: nearly all actives have a fitted effect of over 55% in size. In a few lines: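 Read-out: CellTiter-Glo luminescence, 30 min RT, measured in the same wells as the beta-lactamase reporter. Cells: GeneBLAzer PPAR delta UAS-bla HEK293H, 3000 cells/well, compound exposure 17 h at 37C.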

For assay [7], the target named is Peroxisome proliferator-activated receptor gamma (Homo sapiens) (UniProt P37231). The assay can be described thus: qHTS assay to identify small molecule antagonists of the peroxisome proliferator-activated receptor gamma (PPARg) signaling pathway (AID 743191; calls by dose curve; further: nearly all actives have a fitted effect of over 30% in size; further: potency means the concentration at half of the fitted maximal effect). In a few lines:
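GeneBLAzer PPARg UAS-bla HEK293H cells carrying a UAS-driven beta-lactamase reporter were plated at 3000 cells/well, preincubated 5 h at 37C, then given compound for 17 h at 37C; LiveBLAzer B/G FRET substrate was read after 1 h at room temperature.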

A short description of assay [8]: qHTS assay for small molecule agonists of the antioxidant response element (ARE) signaling pathway (AID 743202; active means well fitted activation curve with a large enough effect in the signal ratio in the repeat runs, not every such curve was filed as active; the % refers to the signal ratio). In a few lines: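 Steps: seed ARE-bla HepG2 cells (2,000/well); incubate 5 h at 37 C; add compounds by pin tool; incubate 16 h at 37 C; add FRET substrate; read fluorescence after 2 h at RT.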
Assay [9] addresses Peroxisome proliferator-activated receptor gamma (Homo sapiens) (UniProt P37231). As to the kind of experiment: qHTS assay to identify small molecule agonists of the peroxisome proliferator-activated receptor gamma (PPARg) signaling pathway (AID 743094; active means well fitted activation curve with a large enough effect in the signal ratio in the repeat runs, not every such curve was filed as active; the % refers to the signal ratio). In a few lines:
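Agonist activity was taken from a beta-lactamase reporter (FRET substrate, 1 h at room temperature) in HEK293H cells carrying a PPARg UAS-bla construct. Compounds in DMSO were incubated 17 h at 37C after a 5 h cell pre-incubation.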

Assay [10] can be described thus: qHTS assay to identify small molecule antagonists of the peroxisome proliferator-activated receptor gamma (PPARg) signaling pathway - cell viability counter screen (AID 743194). Further: nearly all actives have a fitted effect of over 55% in size. The method, boiled down:
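PPARg-UAS-bla HEK293H cells were plated, rested 5 h at 37 C, then treated with compounds plus rosiglitazone (50 nM final) for 17 h at 37 C; viability was then read by CellTiter-Glo luminescence after 30 min at room temperature.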

The record followed here is PubChem BioAssay (Tox21).

Structures are written as SMILES. Inconclusive results are not listed. Active and inactive are the calls of the source. Unless noted, the call rests on the fitted dose curve; in most records, active means well fitted curve in the direction sought with a large enough effect in the repeat runs; inconclusive means weak or mixed curves; inactive means no such curve, though single readings can be large; an effect the other way counts as inactive or inconclusive.

Chain of Peroxisome proliferator-activated receptor gamma (Homo sapiens) (P37231 whole entry, looked up): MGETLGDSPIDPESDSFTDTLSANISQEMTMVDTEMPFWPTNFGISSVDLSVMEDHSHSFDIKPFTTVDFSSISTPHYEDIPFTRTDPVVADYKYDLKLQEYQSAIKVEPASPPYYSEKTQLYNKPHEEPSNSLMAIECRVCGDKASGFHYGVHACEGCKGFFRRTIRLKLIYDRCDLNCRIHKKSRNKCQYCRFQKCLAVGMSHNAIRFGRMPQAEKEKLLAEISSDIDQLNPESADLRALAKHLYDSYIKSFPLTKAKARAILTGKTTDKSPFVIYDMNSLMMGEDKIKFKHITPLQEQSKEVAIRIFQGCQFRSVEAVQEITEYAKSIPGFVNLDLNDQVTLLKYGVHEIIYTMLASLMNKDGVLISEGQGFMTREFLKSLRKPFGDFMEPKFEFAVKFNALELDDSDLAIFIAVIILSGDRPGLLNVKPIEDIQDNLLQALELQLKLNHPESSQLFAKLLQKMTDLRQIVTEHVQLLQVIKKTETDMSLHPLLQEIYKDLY
Chain of Aryl hydrocarbon receptor (Homo sapiens) (P35869 whole entry, looked up): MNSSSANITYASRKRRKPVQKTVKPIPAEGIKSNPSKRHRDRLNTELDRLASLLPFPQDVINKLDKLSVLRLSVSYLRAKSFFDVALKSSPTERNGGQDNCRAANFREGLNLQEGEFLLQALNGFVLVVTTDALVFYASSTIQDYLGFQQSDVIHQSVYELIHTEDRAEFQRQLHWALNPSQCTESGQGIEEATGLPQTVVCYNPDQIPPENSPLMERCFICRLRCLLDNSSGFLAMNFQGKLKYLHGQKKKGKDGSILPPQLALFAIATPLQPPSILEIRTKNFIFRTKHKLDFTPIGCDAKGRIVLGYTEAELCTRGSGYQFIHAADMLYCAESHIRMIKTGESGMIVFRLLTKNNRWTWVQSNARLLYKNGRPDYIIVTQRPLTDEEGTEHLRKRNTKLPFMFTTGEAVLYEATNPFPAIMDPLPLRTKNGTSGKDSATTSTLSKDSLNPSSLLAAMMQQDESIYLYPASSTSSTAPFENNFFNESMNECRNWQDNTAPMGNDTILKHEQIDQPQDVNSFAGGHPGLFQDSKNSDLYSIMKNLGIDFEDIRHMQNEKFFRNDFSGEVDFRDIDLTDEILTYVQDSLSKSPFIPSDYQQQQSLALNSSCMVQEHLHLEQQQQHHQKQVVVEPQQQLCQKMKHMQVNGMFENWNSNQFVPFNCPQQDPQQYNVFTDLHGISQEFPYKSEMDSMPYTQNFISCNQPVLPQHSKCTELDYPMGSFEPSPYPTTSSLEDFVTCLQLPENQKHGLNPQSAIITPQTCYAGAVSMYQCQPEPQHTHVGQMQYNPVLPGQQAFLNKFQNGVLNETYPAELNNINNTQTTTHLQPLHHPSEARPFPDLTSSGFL

As for `O=C(O)Cc1ccc(-c2ccccc2)cc1`, the Potency entry in [1], in [2], in assay [3], in [4], in [5] and in assay [6] was “inactive” in each case.
Turning to `C/C(=N/NC(=O)c1ccncc1)C(=O)O`, the Potency result in assay [7], in assay [8], in [3], in [4], in assay [5] and in assay [6] was “inactive” in each case.
As for `CCCOC(=O)c1ccc(N)cc1`, the Potency entry in [2], in assay [9], in assay [10], in assay [3], in assay [4] and in assay [5] was “inactive” in each case. Further, the Potency result in assay [6] was “inactive”.
Take `CO[C@@]12[C@H](COC(N)=O)C3=C(C(=O)C(C)=C(N)C3=O)N1C[C@@H]1N[C@@H]12`: the Potency in [2] was 29.8 µM (active); in assay [3], 16.8 µM (active). Besides, the Potency entry in assay [5] is “inactive”.
With `O=C(O)c1c(O)c(-c2ccccc2)nc2ccccc12`, the Potency entry in assay [10], in assay [8], in assay [3], in assay [4], in [5] and in assay [6] was “inactive” in each case.
On to `CCCOCCOCCO`, for which the Potency result in assay [2], in assay [9], in assay [10], in [8], in assay [3] and in [4] was “inactive” in each case. Further, the Potency result in assay [5] and in [6] was “inactive” each time.
Regarding `COc1ccccc1N=Nc1c(S(=O)(=O)O)cc2cc(S(=O)(=O)O)cc(NC(C)=O)c2c1O`, the Potency in assay [2] is 22.9 µM (active). For the same compound, the Potency entry in assay [9], in [10], in assay [8], in assay [3], in assay [4] and in [5] was “inactive” in each case. Also, in [6], the Potency entry is “inactive”.
As for `CC(C)(C)C(=O)O`, the Potency entry in [2], in assay [9], in [7], in assay [10], in [3] and in assay [4] was “inactive” each time. The Potency entry in assay [5] and in [6] was “inactive” in each case.
For `CC(C)=CC=O`, the Potency result in assay [2], in assay [9], in assay [8], in assay [3], in assay [4] and in [5] was “inactive” each time. The Potency entry in assay [6] was “inactive”.
With `O=C(/C=C/c1ccccc1)OCCCc1ccccc1`, the Potency result in [2], in [10], in assay [3], in assay [4], in assay [5] and in assay [6] was “inactive” in each case.
With `COC(=O)c1cc(S(N)(=O)=O)ccc1OC`, the Potency entry in assay [10], in assay [8], in assay [3], in assay [4] and in assay [5] was “inactive” throughout.
For the compound `CCCCC(CC)CNCC(CC)CCCC` (centres undefined), the Potency entry in [2], in assay [10], in assay [8], in assay [3], in assay [4] and in assay [5] was “inactive” throughout.
With `C[C@@H]1C[C@H]2[C@@H]3CCC4=CC(=O)C=C[C@]4(C)[C@@]3(F)[C@@H](O)C[C@]2(C)[C@H]1C(=O)CO`, the Potency result in assay [2], in [9], in assay [10], in assay [3], in assay [4] and in assay [5] was “inactive” each time. In addition, in [6], the Potency result is “inactive”.
With `Cc1ccc(Nc2nccc(N(C)c3ccc4c(C)n(C)nc4c3)n2)cc1S(N)(=O)=O`, the Potency was 23.7 µM (active) in assay [2] and 26.6 µM (active) in assay [7]. Moreover, the Potency result in assay [3], in assay [4] and in assay [5] was “inactive” each time.
For the compound `Nc1c(I)cc(I)c(C(=O)N(CCC(=O)O)c2ccccc2)c1I`, the Potency result in assay [10], in [8], in assay [3], in assay [4] and in [5] was “inactive” throughout.
For the compound `NC(=O)Nc1ccc(Cl)c(Cl)c1`, the Potency result in assay [2], in [9], in [10], in assay [4], in [5] and in [6] was “inactive” in each case.
Turning to `O=Cc1c(Cl)cccc1Cl`, the Potency entry in assay [2], in assay [9], in [3], in [4] and in [5] was “inactive” each time.
For `CCOCCn1c(C2CCN(CCc3ccc(C(C)(C)C(=O)O)cc3)CC2)nc2ccccc21`, the Potency entry in assay [10], in [8], in [3], in [4], in assay [5] and in assay [6] was “inactive” throughout.
For the compound `C=CCNc1nc(NCC=C)nc(N2CCN(C(c3ccc(F)cc3)c3ccc(F)cc3)CC2)n1`, the Potency result in assay [10], in assay [4], in assay [5] and in assay [6] was “inactive” throughout.
Take `O=C(C(=O)c1ccccc1)c1ccccc1`: the Potency entry in assay [2], in assay [10], in assay [3], in assay [4] and in [5] was “inactive” in each case.
Turning to `O=C(O)c1ccccc1NCCc1ccccc1`, the Potency result in assay [10], in assay [3], in assay [4], in [5] and in assay [6] was “inactive” each time.
